Results: article PMC11006913
Substitutions are numbered along the chain they refer to.

Key:
Test in all cases: PBM; 200 nM protein, PBS
Settings in all cases: dsDNA, one strand shown
SHOX [1] = target: SHOX (Homo sapiens, UniProt O15266 103-189)
CRX [2] = target: CRX (Homo sapiens, UniProt O43186 26-111)
CRX [3] = target: CRX (Homo sapiens, UniProt O43186 26-111, E42D)
SHOX [4] = target: SHOX (Homo sapiens, UniProt O15266 103-189, R173C)
CRX [5] = target: CRX (Homo sapiens, UniProt O43186 26-111, R41L)
CRX (Homo sapiens, UniProt O43186 26-111, R41L), sequence (O43186 26-111 R41L): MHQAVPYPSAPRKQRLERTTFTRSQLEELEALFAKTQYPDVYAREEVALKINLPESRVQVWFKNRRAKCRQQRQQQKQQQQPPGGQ

MSX2 [6] = target: MSX2 (Homo sapiens, UniProt P35548 130-214, R199I)
MSX2 (Homo sapiens, UniProt P35548 130-214, R199I), sequence (P35548 130-214 R199I): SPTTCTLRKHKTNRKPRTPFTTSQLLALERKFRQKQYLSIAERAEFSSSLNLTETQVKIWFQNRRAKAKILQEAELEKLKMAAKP

MSX2 [7] = target: MSX2 (Homo sapiens, UniProt P35548 130-214)
MSX2 (Homo sapiens, UniProt P35548 130-214), sequence (P35548 130-214): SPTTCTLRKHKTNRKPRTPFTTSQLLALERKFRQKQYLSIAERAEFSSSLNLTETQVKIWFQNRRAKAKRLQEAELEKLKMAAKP

MSX2 [8] = target: MSX2 (Homo sapiens, UniProt P35548 130-214, F161Y)
MSX2 (Homo sapiens, UniProt P35548 130-214, F161Y), sequence (P35548 130-214 F161Y): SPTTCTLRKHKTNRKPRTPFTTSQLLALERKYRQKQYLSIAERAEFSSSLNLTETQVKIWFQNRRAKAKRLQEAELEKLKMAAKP

ALX4 [9] = target: ALX4 (Homo sapiens, UniProt Q9H161 200-286)
ALX4 (Homo sapiens, UniProt Q9H161 200-286), sequence (Q9H161 200-286): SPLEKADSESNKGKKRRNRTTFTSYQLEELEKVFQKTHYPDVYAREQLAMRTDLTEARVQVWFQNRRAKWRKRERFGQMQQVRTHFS

PAX4 [10] = target: T1, PAX4 (Homo sapiens, UniProt O43316 9-242, R200K)
T1 sequence: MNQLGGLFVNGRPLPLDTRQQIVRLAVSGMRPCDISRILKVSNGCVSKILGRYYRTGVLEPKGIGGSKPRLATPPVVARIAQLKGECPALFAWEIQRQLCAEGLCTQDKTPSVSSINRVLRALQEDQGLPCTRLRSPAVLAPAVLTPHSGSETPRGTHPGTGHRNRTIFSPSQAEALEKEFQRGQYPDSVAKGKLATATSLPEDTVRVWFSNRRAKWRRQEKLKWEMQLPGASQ

PAX4 [11] = target: T2, PAX4 (Homo sapiens, UniProt O43316 9-242)
T2 sequence: T1 sequence with K192R

ALX4 [12] = target: ALX4 (Homo sapiens, UniProt Q9H161 200-286, Q225E)
ALX4 (Homo sapiens, UniProt Q9H161 200-286, Q225E), sequence (Q9H161 200-286 Q225E): as the sequence (Q9H161 200-286) above, with Q26E counted along it

ALX1 [13] = target: ALX1 (Homo sapiens, UniProt Q15699 118-204, L144V)
ALX1 (Homo sapiens, UniProt Q15699 118-204, L144V), sequence (Q15699 118-204 L144V): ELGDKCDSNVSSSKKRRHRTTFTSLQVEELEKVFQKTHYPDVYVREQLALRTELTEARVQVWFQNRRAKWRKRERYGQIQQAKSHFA

ALX3 [14] = target: ALX3 (Homo sapiens, UniProt O95076 139-225, N203Q)
ALX3 (Homo sapiens, UniProt O95076 139-225, N203Q), sequence (O95076 139-225 N203Q): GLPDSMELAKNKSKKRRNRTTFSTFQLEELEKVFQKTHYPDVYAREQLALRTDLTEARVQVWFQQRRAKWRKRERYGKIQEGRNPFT

PAX4 [15] = target: T3, PAX4 (Homo sapiens, UniProt O43316 9-242, R200Q)
T3 sequence: T1 sequence with K192Q

ALX1 [16] = target: ALX1 (Homo sapiens, UniProt Q15699 118-204, L144R)
ALX1 (Homo sapiens, UniProt Q15699 118-204, L144R), sequence (Q15699 118-204 L144R): as the sequence (Q15699 118-204 L144V) above, with V27R counted along it

PAX4 [17] = target: T4, PAX4 (Homo sapiens, UniProt O43316 9-242, F177V)
T4 sequence: T1 sequence with F169V, K192R

ALX3 [18] = target: ALX3 (Homo sapiens, UniProt O95076 139-225)
ALX3 (Homo sapiens, UniProt O95076 139-225), sequence (O95076 139-225): as the sequence (O95076 139-225 N203Q) above, with Q65N counted along it

PAX4 [19] = target: T5, PAX4 (Homo sapiens, UniProt O43316 9-242, F177Y)
T5 sequence: T1 sequence with F169Y, K192R

PROP1 [20] = target: PROP1 (Homo sapiens, UniProt O75360 56-141)
PROP1 (Homo sapiens, UniProt O75360 56-141), sequence (O75360 56-141): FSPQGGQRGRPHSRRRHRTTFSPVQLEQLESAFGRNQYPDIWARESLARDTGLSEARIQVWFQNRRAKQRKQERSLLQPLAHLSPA

PROP1 [21] = target: PROP1 (Homo sapiens, UniProt O75360 56-141, R99H)
PROP1 (Homo sapiens, UniProt O75360 56-141, R99H), sequence (O75360 56-141 R99H): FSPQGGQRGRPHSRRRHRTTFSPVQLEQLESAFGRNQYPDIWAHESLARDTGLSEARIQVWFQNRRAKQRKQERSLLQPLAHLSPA

ALX3 [22] = target: ALX3 (Homo sapiens, UniProt O95076 139-225, L168Q)
ALX3 (Homo sapiens, UniProt O95076 139-225, L168Q), sequence (O95076 139-225 L168Q): as the sequence (O95076 139-225 N203Q) above, with L30Q, Q65N counted along it

ALX3 [23] = target: ALX3 (Homo sapiens, UniProt O95076 139-225, L168V)
ALX3 (Homo sapiens, UniProt O95076 139-225, L168V), sequence (O95076 139-225 L168V): as the sequence (O95076 139-225 N203Q) above, with L30V, Q65N counted along it

PROP1 [24] = target: PROP1 (Homo sapiens, UniProt O75360 56-141, F88S)
PROP1 (Homo sapiens, UniProt O75360 56-141, F88S), sequence (O75360 56-141 F88S): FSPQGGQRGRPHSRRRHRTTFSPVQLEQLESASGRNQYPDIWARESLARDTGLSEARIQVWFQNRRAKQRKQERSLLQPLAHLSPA

PAX4 [25] = target: T6, PAX4 (Homo sapiens, UniProt O43316 9-242, R227W)
T6 sequence: T1 sequence with K192R, R219W

ALX1 [26] = target: ALX1 (Homo sapiens, UniProt Q15699 118-204)
ALX1 (Homo sapiens, UniProt Q15699 118-204), sequence (Q15699 118-204): as the sequence (Q15699 118-204 L144V) above, with V27L counted along it

ALX3 [27] = target: ALX3 (Homo sapiens, UniProt O95076 139-225, N203S)
ALX3 (Homo sapiens, UniProt O95076 139-225, N203S), sequence (O95076 139-225 N203S): as the sequence (O95076 139-225 N203Q) above, with Q65S counted along it

PRRX1 [28] = target: PRRX1 (Homo sapiens, UniProt P54821 80-166, F113S)
PRRX1 (Homo sapiens, UniProt P54821 80-166, F113S), sequence (P54821 80-166 F113S): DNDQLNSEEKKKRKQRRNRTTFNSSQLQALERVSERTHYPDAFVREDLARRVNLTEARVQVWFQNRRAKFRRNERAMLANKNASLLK

PRRX1 [29] = target: PRRX1 (Homo sapiens, UniProt P54821 80-166)
PRRX1 (Homo sapiens, UniProt P54821 80-166), sequence (P54821 80-166): as the sequence (P54821 80-166 F113S) above, with S34F counted along it

SHOX (Homo sapiens, UniProt O15266 103-189, R173C), sequence (O15266 103-189 R173C): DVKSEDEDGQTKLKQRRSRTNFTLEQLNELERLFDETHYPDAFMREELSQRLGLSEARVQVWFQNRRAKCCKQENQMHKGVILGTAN
SHOX (Homo sapiens, UniProt O15266 103-189), sequence (O15266 103-189): as the sequence (O15266 103-189 R173C) above, with C71R counted along it
CRX (Homo sapiens, UniProt O43186 26-111), sequence (O43186 26-111): as the sequence (O43186 26-111 R41L) above, with L16R counted along it
CRX (Homo sapiens, UniProt O43186 26-111, E42D), sequence (O43186 26-111 E42D): as the sequence (O43186 26-111 R41L) above, with L16R, E17D counted along it

Question: For GTTAGTCA, which binding signal (SHOX [1]) is on record?
Answer: 8.37 upbm affinity estimate (log intensity, higher = more binding, comparable within an allelic series)

Question: For AATTTCGA, which binding signal (SHOX [1]) is on record?
Answer: 8.68 upbm affinity estimate (log intensity, higher = more binding, comparable within an allelic series)

Question: TTAGGAAA was tested. Which binding signal (SHOX [1]) did it give?
Answer: 8.58 upbm affinity estimate (log intensity, higher = more binding, comparable within an allelic series)

Question: For CAGTCGCG, which binding signal (SHOX [1]) is on record?
Answer: 7 upbm affinity estimate (log intensity, higher = more binding, comparable within an allelic series)

Question: And the binding signal (CRX [2])?
Answer: 8.23 upbm affinity estimate (log intensity, higher = more binding, comparable within an allelic series)

Question: What about the binding signal (CRX [3]) of the same sequence?
Answer: 8.35 upbm affinity estimate (log intensity, higher = more binding, comparable within an allelic series)

Question: And the binding signal (SHOX [4])?
Answer: 7.2 upbm affinity estimate (log intensity, higher = more binding, comparable within an allelic series)

Question: What about the binding signal (CRX [5]) of the same sequence?
Answer: 8.3 upbm affinity estimate (log intensity, higher = more binding, comparable within an allelic series)

Question: Which binding signal (SHOX [1]) does the source give for GCGCCAGC here?
Answer: 7.13 upbm affinity estimate (log intensity, higher = more binding, comparable within an allelic series)

Question: And the binding signal (MSX2 [6])?
Answer: 9.22 upbm affinity estimate (log intensity, higher = more binding, comparable within an allelic series)

Question: What about the binding signal (SHOX [4]) of the same sequence?
Answer: 6.97 upbm affinity estimate (log intensity, higher = more binding, comparable within an allelic series)

Question: What about the binding signal (MSX2 [7]) of the same sequence?
Answer: 9.48 upbm affinity estimate (log intensity, higher = more binding, comparable within an allelic series)

Question: What about the binding signal (MSX2 [8]) of the same sequence?
Answer: 9.39 upbm affinity estimate (log intensity, higher = more binding, comparable within an allelic series)

Question: Which results are given for CAAATTAG?
Answer: binding signal (SHOX [1]): 11.8 upbm affinity estimate (log intensity, higher = more binding, comparable within an allelic series); binding signal (ALX4 [9]): 13.6 upbm affinity estimate (log intensity, higher = more binding, comparable within an allelic series); binding signal (PAX4 [10]): 11.8 upbm affinity estimate (log intensity, higher = more binding, comparable within an allelic series); binding signal (PAX4 [11]): 12.4 upbm affinity estimate (log intensity, higher = more binding, comparable within an allelic series); binding signal (ALX4 [12]): 12.4 upbm affinity estimate (log intensity, higher = more binding, comparable within an allelic series); binding signal (MSX2 [6]): 12.1 upbm affinity estimate (log intensity, higher = more binding, comparable within an allelic series); binding signal (ALX1 [13]): 11.3 upbm affinity estimate (log intensity, higher = more binding, comparable within an allelic series); binding signal (ALX3 [14]): 8.31 upbm affinity estimate (log intensity, higher = more binding, comparable within an allelic series); binding signal (PAX4 [15]): 12.3 upbm affinity estimate (log intensity, higher = more binding, comparable within an allelic series); binding signal (SHOX [4]): 9.26 upbm affinity estimate (log intensity, higher = more binding, comparable within an allelic series); binding signal (ALX1 [16]): 10.9 upbm affinity estimate (log intensity, higher = more binding, comparable within an allelic series); binding signal (PAX4 [17]): 10.4 upbm affinity estimate (log intensity, higher = more binding, comparable within an allelic series); binding signal (MSX2 [7]): 13.3 upbm affinity estimate (log intensity, higher = more binding, comparable within an allelic series); binding signal (ALX3 [18]): 12.2 upbm affinity estimate (log intensity, higher = more binding, comparable within an allelic series); binding signal (PAX4 [19]): 11 upbm affinity estimate (log intensity, higher = more binding, comparable within an allelic series); binding signal (PROP1 [20]): 11.1 upbm affinity estimate (log intensity, higher = more binding, comparable within an allelic series); binding signal (PROP1 [21]): 10.7 upbm affinity estimate (log intensity, higher = more binding, comparable within an allelic series); binding signal (ALX3 [22]): 10.1 upbm affinity estimate (log intensity, higher = more binding, comparable within an allelic series); binding signal (ALX3 [23]): 9.51 upbm affinity estimate (log intensity, higher = more binding, comparable within an allelic series); binding signal (PROP1 [24]): 7.47 upbm affinity estimate (log intensity, higher = more binding, comparable within an allelic series); binding signal (MSX2 [8]): 12.9 upbm affinity estimate (log intensity, higher = more binding, comparable within an allelic series); binding signal (PAX4 [25]): 11 upbm affinity estimate (log intensity, higher = more binding, comparable within an allelic series); binding signal (ALX1 [26]): 12.1 upbm affinity estimate (log intensity, higher = more binding, comparable within an allelic series); binding signal (ALX3 [27]): 8.39 upbm affinity estimate (log intensity, higher = more binding, comparable within an allelic series)

Question: With CGAACCGC as the sequence, how does the binding signal (SHOX [1]) read?
Answer: 7.29 upbm affinity estimate (log intensity, higher = more binding, comparable within an allelic series)

Question: What about the binding signal (PRRX1 [28]) of the same sequence?
Answer: 9.29 upbm affinity estimate (log intensity, higher = more binding, comparable within an allelic series)

Question: And the binding signal (SHOX [4])?
Answer: 7.2 upbm affinity estimate (log intensity, higher = more binding, comparable within an allelic series)

Question: And the binding signal (PRRX1 [29])?
Answer: 9.38 upbm affinity estimate (log intensity, higher = more binding, comparable within an allelic series)

Question: ACAAATTA was tested. Which binding signal (SHOX [1]) did it give?
Answer: 11.4 upbm affinity estimate (log intensity, higher = more binding, comparable within an allelic series)

Question: What about the binding signal (PAX4 [10]) of the same sequence?
Answer: 11.7 upbm affinity estimate (log intensity, higher = more binding, comparable within an allelic series)

Question: And the binding signal (PAX4 [11])?
Answer: 12.3 upbm affinity estimate (log intensity, higher = more binding, comparable within an allelic series)

Question: What about the binding signal (MSX2 [6]) of the same sequence?
Answer: 12 upbm affinity estimate (log intensity, higher = more binding, comparable within an allelic series)

Question: And the binding signal (ALX1 [13])?
Answer: 11.3 upbm affinity estimate (log intensity, higher = more binding, comparable within an allelic series)

Question: What about the binding signal (ALX3 [14]) of the same sequence?
Answer: 8.4 upbm affinity estimate (log intensity, higher = more binding, comparable within an allelic series)

Question: What about the binding signal (PAX4 [15]) of the same sequence?
Answer: 12.2 upbm affinity estimate (log intensity, higher = more binding, comparable within an allelic series)

Question: What about the binding signal (SHOX [4]) of the same sequence?
Answer: 9.08 upbm affinity estimate (log intensity, higher = more binding, comparable within an allelic series)

Question: And the binding signal (ALX1 [16])?
Answer: 10.9 upbm affinity estimate (log intensity, higher = more binding, comparable within an allelic series)

Question: And the binding signal (PAX4 [17])?
Answer: 10.5 upbm affinity estimate (log intensity, higher = more binding, comparable within an allelic series)

Question: And the binding signal (MSX2 [7])?
Answer: 13.3 upbm affinity estimate (log intensity, higher = more binding, comparable within an allelic series)

Question: And the binding signal (ALX3 [18])?
Answer: 12.2 upbm affinity estimate (log intensity, higher = more binding, comparable within an allelic series)

Question: What about the binding signal (PAX4 [19]) of the same sequence?
Answer: 11 upbm affinity estimate (log intensity, higher = more binding, comparable within an allelic series)

Question: And the binding signal (ALX3 [22])?
Answer: 10.1 upbm affinity estimate (log intensity, higher = more binding, comparable within an allelic series)

Question: What about the binding signal (ALX3 [23]) of the same sequence?
Answer: 9.54 upbm affinity estimate (log intensity, higher = more binding, comparable within an allelic series)

Question: What about the binding signal (MSX2 [8]) of the same sequence?
Answer: 12.9 upbm affinity estimate (log intensity, higher = more binding, comparable within an allelic series)

Question: What about the binding signal (PAX4 [25]) of the same sequence?
Answer: 11 upbm affinity estimate (log intensity, higher = more binding, comparable within an allelic series)

Question: And the binding signal (ALX1 [26])?
Answer: 12 upbm affinity estimate (log intensity, higher = more binding, comparable within an allelic series)

Question: What about the binding signal (ALX3 [27]) of the same sequence?
Answer: 8.51 upbm affinity estimate (log intensity, higher = more binding, comparable within an allelic series)
